Test results reported in ChEMBL document CHEMBL1961873, “Compounds: GSK PKIS; Assays: Nanosyn kinase panel” (2012).

How the values were obtained:
[1] = target: T1, Tyrosine-protein kinase ITK/TSK (Homo sapiens) (UniProt Q08881); conditions: at 1 µM;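 note: values are mean percent inhibition of ITK from the GSK PKIS screen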
T1 sequence (whole entry): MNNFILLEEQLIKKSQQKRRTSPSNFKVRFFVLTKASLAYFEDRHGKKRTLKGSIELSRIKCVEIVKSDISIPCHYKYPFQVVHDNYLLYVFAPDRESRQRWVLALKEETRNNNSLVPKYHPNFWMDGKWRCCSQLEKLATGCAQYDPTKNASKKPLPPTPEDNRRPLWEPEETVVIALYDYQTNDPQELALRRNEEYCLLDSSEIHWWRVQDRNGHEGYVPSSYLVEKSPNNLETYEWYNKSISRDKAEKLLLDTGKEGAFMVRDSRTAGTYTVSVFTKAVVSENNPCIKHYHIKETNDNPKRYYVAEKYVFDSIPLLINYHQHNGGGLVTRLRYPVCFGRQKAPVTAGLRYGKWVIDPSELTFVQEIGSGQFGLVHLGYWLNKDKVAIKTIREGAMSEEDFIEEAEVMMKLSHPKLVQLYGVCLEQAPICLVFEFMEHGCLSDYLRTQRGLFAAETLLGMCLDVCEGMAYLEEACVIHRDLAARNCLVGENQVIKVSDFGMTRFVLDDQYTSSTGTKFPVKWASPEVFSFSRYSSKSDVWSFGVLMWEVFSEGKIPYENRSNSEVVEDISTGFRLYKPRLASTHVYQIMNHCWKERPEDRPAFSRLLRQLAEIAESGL

[2] = target: Tyrosine-protein kinase JAK1 (Homo sapiens) (UniProt P23458); conditions: at 0.1 µM
Sequence of Tyrosine-protein kinase JAK1 (Homo sapiens) (P23458 whole entry): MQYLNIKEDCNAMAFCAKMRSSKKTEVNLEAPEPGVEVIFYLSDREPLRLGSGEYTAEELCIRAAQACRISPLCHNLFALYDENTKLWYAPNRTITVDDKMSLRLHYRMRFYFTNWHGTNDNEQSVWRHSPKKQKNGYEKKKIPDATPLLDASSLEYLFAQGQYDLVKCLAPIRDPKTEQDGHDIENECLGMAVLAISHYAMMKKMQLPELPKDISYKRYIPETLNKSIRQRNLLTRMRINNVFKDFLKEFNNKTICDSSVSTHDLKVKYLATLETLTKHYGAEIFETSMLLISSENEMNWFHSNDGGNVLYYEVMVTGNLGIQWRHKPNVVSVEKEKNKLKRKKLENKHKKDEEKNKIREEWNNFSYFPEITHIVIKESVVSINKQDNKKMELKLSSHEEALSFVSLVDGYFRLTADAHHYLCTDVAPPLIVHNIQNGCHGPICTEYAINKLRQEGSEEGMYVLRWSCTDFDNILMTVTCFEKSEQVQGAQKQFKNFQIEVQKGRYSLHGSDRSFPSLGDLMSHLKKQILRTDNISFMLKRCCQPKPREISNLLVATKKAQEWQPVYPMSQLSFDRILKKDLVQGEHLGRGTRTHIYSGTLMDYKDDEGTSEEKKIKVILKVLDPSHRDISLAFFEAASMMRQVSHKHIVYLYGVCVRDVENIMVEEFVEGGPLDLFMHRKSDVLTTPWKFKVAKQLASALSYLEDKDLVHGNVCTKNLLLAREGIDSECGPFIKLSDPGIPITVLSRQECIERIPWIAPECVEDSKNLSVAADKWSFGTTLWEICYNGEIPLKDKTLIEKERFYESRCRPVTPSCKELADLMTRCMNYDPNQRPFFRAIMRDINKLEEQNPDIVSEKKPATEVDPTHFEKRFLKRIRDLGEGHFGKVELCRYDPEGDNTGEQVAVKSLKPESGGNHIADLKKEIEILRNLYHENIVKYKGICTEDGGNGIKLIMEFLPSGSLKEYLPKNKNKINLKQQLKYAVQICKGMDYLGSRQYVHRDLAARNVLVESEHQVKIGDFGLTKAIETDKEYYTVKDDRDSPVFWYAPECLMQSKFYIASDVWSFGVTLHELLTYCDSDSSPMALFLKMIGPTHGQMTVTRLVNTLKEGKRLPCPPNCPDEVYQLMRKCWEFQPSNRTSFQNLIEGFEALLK

[3] = target: Tyrosine-protein kinase JAK1 (Homo sapiens) (UniProt P23458); conditions: at 1 µM
[4] = target: Tyrosine-protein kinase JAK2 (Homo sapiens) (UniProt O60674); conditions: at 0.1 µM
Sequence of Tyrosine-protein kinase JAK2 (Homo sapiens) (O60674 whole entry): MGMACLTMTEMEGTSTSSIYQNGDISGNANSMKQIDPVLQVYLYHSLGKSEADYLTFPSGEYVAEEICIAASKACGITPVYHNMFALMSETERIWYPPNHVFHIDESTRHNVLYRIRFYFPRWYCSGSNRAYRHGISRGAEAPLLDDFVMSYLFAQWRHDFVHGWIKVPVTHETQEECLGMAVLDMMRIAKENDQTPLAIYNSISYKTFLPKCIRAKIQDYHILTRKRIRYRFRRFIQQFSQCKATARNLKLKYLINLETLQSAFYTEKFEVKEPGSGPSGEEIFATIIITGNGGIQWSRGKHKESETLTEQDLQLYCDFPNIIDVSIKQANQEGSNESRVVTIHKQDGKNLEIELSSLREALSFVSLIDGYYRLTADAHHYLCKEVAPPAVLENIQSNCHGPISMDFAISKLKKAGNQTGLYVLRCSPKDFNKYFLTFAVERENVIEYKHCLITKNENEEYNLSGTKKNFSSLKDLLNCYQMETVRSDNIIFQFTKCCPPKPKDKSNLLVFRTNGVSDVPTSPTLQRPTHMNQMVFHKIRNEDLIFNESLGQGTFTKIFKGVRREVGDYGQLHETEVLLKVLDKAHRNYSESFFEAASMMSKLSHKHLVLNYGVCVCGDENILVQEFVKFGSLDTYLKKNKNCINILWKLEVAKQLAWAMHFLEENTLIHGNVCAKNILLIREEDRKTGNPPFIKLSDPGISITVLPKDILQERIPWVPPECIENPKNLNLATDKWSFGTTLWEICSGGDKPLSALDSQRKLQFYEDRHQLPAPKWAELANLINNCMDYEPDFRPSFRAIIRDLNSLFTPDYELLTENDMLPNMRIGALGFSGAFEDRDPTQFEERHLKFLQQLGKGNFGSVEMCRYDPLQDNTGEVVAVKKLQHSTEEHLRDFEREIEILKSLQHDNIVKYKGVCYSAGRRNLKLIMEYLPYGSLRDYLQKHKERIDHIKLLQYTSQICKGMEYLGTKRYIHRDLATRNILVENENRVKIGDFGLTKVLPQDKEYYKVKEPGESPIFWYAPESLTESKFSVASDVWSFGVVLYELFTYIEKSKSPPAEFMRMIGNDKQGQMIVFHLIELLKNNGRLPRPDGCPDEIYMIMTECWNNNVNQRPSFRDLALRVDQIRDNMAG

[5] = target: Tyrosine-protein kinase JAK2 (Homo sapiens) (UniProt O60674); conditions: at 1 µM
[6] = target: T2, Tyrosine-protein kinase JAK3 (Homo sapiens) (UniProt P52333); conditions: at 0.1 µM
T2 sequence (whole entry): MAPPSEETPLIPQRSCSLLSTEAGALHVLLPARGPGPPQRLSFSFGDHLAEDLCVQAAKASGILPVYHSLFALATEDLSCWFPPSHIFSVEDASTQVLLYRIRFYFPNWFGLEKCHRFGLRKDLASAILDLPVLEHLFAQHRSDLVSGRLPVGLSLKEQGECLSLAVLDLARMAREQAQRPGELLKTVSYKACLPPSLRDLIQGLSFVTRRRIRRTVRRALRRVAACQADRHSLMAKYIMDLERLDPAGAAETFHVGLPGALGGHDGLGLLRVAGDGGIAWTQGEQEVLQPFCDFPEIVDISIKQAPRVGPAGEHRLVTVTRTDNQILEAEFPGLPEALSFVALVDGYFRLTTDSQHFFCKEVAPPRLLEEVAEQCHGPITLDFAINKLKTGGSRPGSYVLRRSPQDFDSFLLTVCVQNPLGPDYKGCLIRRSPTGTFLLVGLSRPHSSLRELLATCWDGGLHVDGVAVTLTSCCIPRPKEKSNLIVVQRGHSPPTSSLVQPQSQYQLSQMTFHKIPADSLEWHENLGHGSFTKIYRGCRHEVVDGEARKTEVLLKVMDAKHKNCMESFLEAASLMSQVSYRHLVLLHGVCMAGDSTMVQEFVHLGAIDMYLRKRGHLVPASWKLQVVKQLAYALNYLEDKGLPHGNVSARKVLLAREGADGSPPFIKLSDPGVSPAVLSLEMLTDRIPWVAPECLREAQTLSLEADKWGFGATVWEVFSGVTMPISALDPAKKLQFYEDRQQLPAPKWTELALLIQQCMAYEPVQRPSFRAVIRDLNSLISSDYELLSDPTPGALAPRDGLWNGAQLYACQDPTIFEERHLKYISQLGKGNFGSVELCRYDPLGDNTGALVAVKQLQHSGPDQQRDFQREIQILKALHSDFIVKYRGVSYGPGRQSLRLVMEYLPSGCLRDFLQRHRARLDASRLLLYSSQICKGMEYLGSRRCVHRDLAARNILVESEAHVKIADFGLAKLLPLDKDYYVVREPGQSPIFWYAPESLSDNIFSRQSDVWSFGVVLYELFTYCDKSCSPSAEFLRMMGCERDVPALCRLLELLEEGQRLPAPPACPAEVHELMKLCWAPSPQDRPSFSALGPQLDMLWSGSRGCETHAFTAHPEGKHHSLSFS

[7] = target: T2, Tyrosine-protein kinase JAK3 (Homo sapiens); conditions: at 1 µM
[8] = target: Vascular endothelial growth factor receptor 2 (Homo sapiens) (UniProt P35968); conditions: at 0.1 µM
Sequence of Vascular endothelial growth factor receptor 2 (Homo sapiens) (P35968 whole entry): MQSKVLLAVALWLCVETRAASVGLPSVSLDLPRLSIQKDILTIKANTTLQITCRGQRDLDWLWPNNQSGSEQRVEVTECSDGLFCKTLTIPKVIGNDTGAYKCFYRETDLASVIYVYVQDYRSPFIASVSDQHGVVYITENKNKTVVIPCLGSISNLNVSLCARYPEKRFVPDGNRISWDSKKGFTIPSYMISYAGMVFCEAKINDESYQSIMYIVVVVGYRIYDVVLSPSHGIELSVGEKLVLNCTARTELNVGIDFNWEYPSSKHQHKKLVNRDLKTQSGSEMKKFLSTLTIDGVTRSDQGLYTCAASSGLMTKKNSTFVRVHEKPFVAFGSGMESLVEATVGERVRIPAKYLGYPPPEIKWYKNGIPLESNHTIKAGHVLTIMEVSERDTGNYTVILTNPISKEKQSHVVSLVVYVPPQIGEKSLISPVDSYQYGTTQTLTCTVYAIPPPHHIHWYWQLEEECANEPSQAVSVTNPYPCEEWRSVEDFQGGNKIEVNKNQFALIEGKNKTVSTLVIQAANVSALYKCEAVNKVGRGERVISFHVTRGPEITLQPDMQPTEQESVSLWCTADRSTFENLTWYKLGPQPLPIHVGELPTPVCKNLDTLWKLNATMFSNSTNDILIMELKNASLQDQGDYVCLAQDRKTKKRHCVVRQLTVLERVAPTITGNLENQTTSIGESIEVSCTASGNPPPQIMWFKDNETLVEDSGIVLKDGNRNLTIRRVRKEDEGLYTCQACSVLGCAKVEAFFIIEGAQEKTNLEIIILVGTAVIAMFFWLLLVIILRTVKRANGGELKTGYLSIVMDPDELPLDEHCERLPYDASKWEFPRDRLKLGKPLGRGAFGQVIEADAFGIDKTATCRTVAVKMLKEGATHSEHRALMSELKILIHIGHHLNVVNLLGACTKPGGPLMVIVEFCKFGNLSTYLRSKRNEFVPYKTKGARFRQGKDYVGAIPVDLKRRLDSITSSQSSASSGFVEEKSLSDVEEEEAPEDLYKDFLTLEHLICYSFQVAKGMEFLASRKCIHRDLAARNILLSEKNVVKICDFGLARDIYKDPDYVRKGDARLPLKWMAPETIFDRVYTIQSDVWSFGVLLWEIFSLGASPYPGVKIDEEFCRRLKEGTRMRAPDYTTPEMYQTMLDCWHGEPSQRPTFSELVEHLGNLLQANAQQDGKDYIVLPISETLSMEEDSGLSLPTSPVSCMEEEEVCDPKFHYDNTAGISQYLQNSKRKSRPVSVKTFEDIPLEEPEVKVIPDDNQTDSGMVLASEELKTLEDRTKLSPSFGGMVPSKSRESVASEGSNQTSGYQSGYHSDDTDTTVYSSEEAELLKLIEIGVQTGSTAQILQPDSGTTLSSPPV

[9] = target: Vascular endothelial growth factor receptor 2 (Homo sapiens) (UniProt P35968); conditions: at 1 µM
[10] = target: Mast/stem cell growth factor receptor Kit (Homo sapiens) (UniProt P10721); conditions: at 0.1 µM;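 note: values are mean inhibition of KIT, from the GSK PKIS dataset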
Sequence of Mast/stem cell growth factor receptor Kit (Homo sapiens) (P10721 whole entry): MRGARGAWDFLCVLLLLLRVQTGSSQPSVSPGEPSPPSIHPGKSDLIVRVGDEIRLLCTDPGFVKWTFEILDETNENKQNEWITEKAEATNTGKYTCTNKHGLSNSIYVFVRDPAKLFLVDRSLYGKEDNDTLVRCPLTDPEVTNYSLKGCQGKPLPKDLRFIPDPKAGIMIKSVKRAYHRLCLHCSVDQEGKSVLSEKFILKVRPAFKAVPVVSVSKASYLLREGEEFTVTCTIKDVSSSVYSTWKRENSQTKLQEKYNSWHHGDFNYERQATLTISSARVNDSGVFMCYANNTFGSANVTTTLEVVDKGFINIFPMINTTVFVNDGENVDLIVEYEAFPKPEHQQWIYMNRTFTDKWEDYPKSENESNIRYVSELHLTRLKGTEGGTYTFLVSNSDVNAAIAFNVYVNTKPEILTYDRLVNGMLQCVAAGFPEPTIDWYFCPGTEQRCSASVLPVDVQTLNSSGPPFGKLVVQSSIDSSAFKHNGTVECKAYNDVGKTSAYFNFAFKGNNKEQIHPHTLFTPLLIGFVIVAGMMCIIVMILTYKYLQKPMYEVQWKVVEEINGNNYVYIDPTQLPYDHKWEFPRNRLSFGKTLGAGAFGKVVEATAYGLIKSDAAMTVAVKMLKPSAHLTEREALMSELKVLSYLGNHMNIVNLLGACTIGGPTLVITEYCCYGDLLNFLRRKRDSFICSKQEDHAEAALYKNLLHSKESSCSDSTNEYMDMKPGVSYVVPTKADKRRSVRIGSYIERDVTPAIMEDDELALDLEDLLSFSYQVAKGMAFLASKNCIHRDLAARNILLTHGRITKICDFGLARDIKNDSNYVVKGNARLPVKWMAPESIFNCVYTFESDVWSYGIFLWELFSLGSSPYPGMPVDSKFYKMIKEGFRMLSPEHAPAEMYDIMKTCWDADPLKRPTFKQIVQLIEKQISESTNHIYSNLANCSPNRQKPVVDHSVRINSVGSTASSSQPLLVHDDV

Row | Structure (SMILES) | inhibition [1] | inhibition [2] | inhibition [3] | inhibition [4] | inhibition [5] | inhibition [6] | inhibition [7] | inhibition [8] | inhibition [9] | inhibition [10]
1 | CNC(=O)c1cncc(/C=C/c2c(C)cccc2C)c1 | -3.29% | 0.62% | -1.32% | 2.87% | 2.41% | -3.28% | -0.59% | 3.77% | 3.51% | 10.7%
2 | NCc1ccc(-n2c(-c3nonc3N)nc3cnccc32)cc1 | 2.4% | 4.99% | 5.42% | 1.95% | 2.09% | -0.04% | 1.57% | 10.5% | 22.8% | 5.81%
3 | CCc1ccc(Oc2nccc(-c3c(-c4ccc(F)cc4)ncn3C3CCNCC3)n2)cc1 | 2.38% | 4.16% | 4.5% | 1.64% | 2.94% | -1.25% | -0.22% | 5.19% | 13.5% | 4.71%
4 | Cc1ccc(C(=O)NC2CCC2)cc1-c1ccc(C(=O)NCC2CC2)cc1 | 1.48% | 0.07% | 0.59% | 0.91% | 0.54% | -1.22% | 1.06% | 3.33% | 3.21% | 2.49%
5 | O=C(Nc1n[nH]c2nc(-c3ccc(O)cc3)c(Br)cc12)C1CC1 | 3.5% | 15.5% | 55% | 3.57% | 28.4% | 11.9% | 62.2% | 36.2% | 71.6% | 17.5%
6 | NS(=O)(=O)c1ccc(N/N=C2\C(=O)Nc3ccc(-c4cnco4)cc32)cc1 | -0.93% | 1.96% | 6.12% | 0.38% | 5.7% | -4.76% | 24.1% | 6.94% | 39.1% | 5.83%
7 | NC(=O)c1cc(-c2ccc(F)cc2)cc(-c2ccncc2)c1N | -0.8% | 3.49% | 12.2% | 1.44% | 1.06% | -0.87% | -2.1% | 6% | 6.66% | 11.9%
8 | CN1CCN(CCCNc2nc3ccc(Oc4ccc(NC(=O)Nc5cc(C(F)(F)F)ccc5F)cc4)cc3[nH]2)CC1 | -1.94% | 6.45% | 1.78% | 3.76% | 6.4% | -2.58% | 0.29% | 38.6% | 71.9% | 48.5%
9 | C[C@@H](Oc1cc(-n2cnc3ccc(OC4CCN(C)CC4)cc32)sc1C(N)=O)c1ccccc1Cl | -1.75% | 0.47% | -0.07% | 4.66% | 2.46% | -5.38% | 13.5% | 9.62% | 40.3% | 5.05%
10 | COc1ccc(C2=C(N3CCc4ccccc43)C(=O)NC2=O)cc1 | 2.26% | 3.92% | 7.64% | 2.9% | 3.26% | -0.7% | 1.63% | 8.98% | 14.5% | 7.63%
11 | NC(=O)c1ccc(Oc2nccc(-c3c(-c4ccc(F)cc4)ncn3C3CCNCC3)n2)cc1 | 2.32% | 3.88% | 0.7% | 2.78% | 3.18% | -0.36% | -0.92% | 4.96% | 9.7% | 7.24%
12 | Fc1ccc(-c2ncn(CCCN3CCOCC3)c2-c2ccncc2)cc1 | 1.2% | 1.72% | -1.2% | -0.43% | 0.65% | 0.1% | 1.07% | -0.88% | 1% | -3.23%
13 | CN(C)CCOc1ccc(-c2cc(-c3ccc4c(c3)CCC4=NO)c(-c3ccncc3)o2)cc1 | 0.28% | 1.5% | 0.68% | 0.4% | -1.64% | -0.61% | 1.8% | -0.68% | 0.23% | -2.06%
14 | COc1cc(Nc2ncc3c(C)nc(-c4cccc(Oc5ccccc5)c4)n3n2)cc(OC)c1OC | 2.18% | 1.98% | -5.12% | 0.96% | 2.54% | 0.02% | 1.74% | 2.28% | 3.61% | 3.09%
15 | CCc1nccc2c1nc(-c1nonc1N)n2CC | 1.25% | 0.52% | -2.63% | 3.71% | 2.91% | 0% | 0.61% | 5.64% | 17.7% | 0.21%
16 | Cc1ccc(NC(=O)c2ccoc2)cc1-c1ccc(C(=O)NCC2CC2)cc1 | 1.05% | 1% | 2.95% | 0% | -1.25% | -1.84% | -0.47% | 15.3% | 62% | 1.57%
17 | Fc1ccc(-c2ncn(C3CCNCC3)c2-c2ccnc(Oc3ccc(Oc4ccccc4)cc3)n2)cc1 | 2.41% | 1.18% | 1.84% | 2.34% | 3.84% | 1.04% | 0.1% | 2.97% | 10.7% | 2.94%

Row | Structure (SMILES) | inhibition [1] | inhibition [2] | inhibition [3] | inhibition [4] | inhibition [5] | inhibition [6] | inhibition [7] | inhibition [8] | inhibition [9] | inhibition [10]
18 | NS(=O)(=O)c1ccc(N/N=C2\C(=O)Nc3ccc(C(=O)NCCCn4ccnc4)cc32)cc1 | 3.12% | 5.06% | 23.8% | 0.1% | 4.95% | -2% | 18.8% | 8.51% | 34.1% | 4.8%
19 | CN(C)c1ccc2c(c1)/C(=C/Nc1ccc(S(N)(=O)=O)cc1)C(=O)N2 | 3.68% | 0.51% | 14.2% | 0.74% | 2.09% | -0.16% | 20.4% | 14.6% | 53.6% | 4.04%
20 | COc1cc2ncn(-c3cc(OCCc4ccccc4)c(C(N)=O)s3)c2cc1OC | 2.27% | 1.72% | -5.52% | 0.93% | 0.41% | -0.27% | -0.4% | 3.48% | 17% | 0.95%
21 | COc1cc(Nc2ncc3c(C)nc(-c4cccc(C(F)(F)F)c4)n3n2)cc(OC)c1OC | 13.5% | 3.02% | 8.95% | 1.27% | 11.1% | -0.52% | 4.91% | 4.26% | 8.61% | 11.1%
22 | CCN(CC)Cc1ccc(Nc2nccc(-c3cnn4ncccc34)n2)cc1 | -0.21% | 4.71% | 4.83% | 6.24% | 20.9% | -3.13% | 14.2% | 7.19% | 39.1% | 64.8%
23 | NC(=O)Cc1ccccc1Oc1nccc(-c2c(-c3ccc(F)cc3)ncn2C2CCNCC2)n1 | 1% | 2.63% | -2.73% | 0.56% | -0.85% | -1.1% | 0.74% | 1.89% | 3.48% | 1.71%
24 | Fc1ccc(-c2nc3n(c2-c2ccncc2)CCS3)cc1 | -1.9% | 2.03% | 4.76% | 0.84% | 1.07% | -4.98% | -4.14% | 5.19% | 8.03% | 5.12%
25 | COc1ccc2cc(-c3c(-c4ccncc4)nc(-c4ccc(S(C)(=O)=O)cc4C)n3C)ccc2c1 | 1.36% | 5.05% | 11.1% | 1.62% | 1.45% | -0.96% | -0.93% | 10.7% | 47.8% | 5.09%
26 | O=C1Nc2ccc(I)cc2C1=Cc1cc(Br)c(O)c(Br)c1 | 1.44% | 1.44% | 2.67% | 2.54% | 3% | -0.81% | -3.69% | 5.81% | 9.7% | 5.45%
27 | CCS(=O)(=O)c1ccc(OC)c(Nc2ncc(-c3cccc(-c4ccccc4F)c3)o2)c1 | 2.37% | -2.17% | 1.93% | 0.19% | 2.27% | 1.2% | 13.9% | 66.9% | 89.5% | 53.7%
28 | Cc1nnc(-c2ccc(C)c(-c3ccc(C(=O)NCc4ccc(Cl)cc4)cc3)c2)o1 | -2.86% | 4.61% | 16.9% | 1.06% | 1.06% | -4.26% | -4.85% | 4.61% | 5.62% | 4.95%
29 | Cc1ccc(C(=O)NC(C)C)cc1-c1ccc(C(=O)NCC2CC2)cc1 | -0.47% | -3.33% | -1.59% | -1.52% | -1.28% | 0.73% | 1.51% | -1.43% | 0.78% | -2.99%
30 | NC(=O)c1cc(-c2ccncc2)cc(-c2ccccc2)c1N | 1.74% | 6.03% | 4.31% | 2.14% | 1.86% | -1.25% | -1.1% | 3.91% | 10.7% | 23%
31 | NS(=O)(=O)c1ccc(Nc2cc(-c3ccc(O)c(F)c3)n[nH]2)cc1 | 12.4% | -7.43% | 6.94% | -0.13% | -0.37% | 0.11% | 8.25% | 4.49% | 35.3% | 20.9%
32 | Nc1nccc(-c2c(-c3ccc(F)cc3)ncn2C2CCC(O)CC2)n1 (stereo not given) | 0.63% | -6.08% | -2.41% | -0.54% | -0.27% | 1.29% | 2.69% | 2.29% | 17.2% | -1.79%
33 | CCC(=O)Nc1ccc(C)c(-c2ccc(C(=O)NCC3CC3)cc2)c1 | -0.1% | 2.44% | 4.69% | 1.7% | 1.15% | -1.95% | -0.85% | 3.67% | 9.29% | 4.93%
34 | O=C(Nc1n[nH]c2cc(-c3ccccc3)ccc12)C1CC1 | 2.12% | 2.85% | 7.69% | 2.26% | 0.77% | -1.69% | 0.16% | 4.79% | 12.6% | 3.52%
